A short description of assay [1]: ATG_CRE_CIS: Attagene CIS-FACTORIAL HepG2 Assay for human cAMP Responsive Element (CRE) binding protein 3 (AID 2282926). The conditions noted are these: HepG2 CRE cis-reporter, Attagene multiplexed mRNA; actives raise or lower the signal. A digest of the protocol:
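Human liver HepG2, transient MRTU transfection, 24 h compound exposure. Total RNA → oligo(dT) RT → PCR → 6-FAM primer extension → HpaI cut → CE. Activity called both directions vs DMSO.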

The target in assay [2] is CCAAT/enhancer-binding protein beta (Homo sapiens) (UniProt P17676). Briefly: ATG_C_EBP_CIS: Attagene CIS-FACTORIAL HepG2 Assay for human CCAAT/Enhancer Binding Protein (C/EBP) beta (AID 2282927). The conditions noted are these: HepG2 Attagene cis-factorial transcription factor reporter; actives raise or lower the signal. A digest of the protocol:
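Transiently transfected HepG2 (MRTU library, endogenous TF-driven promoters); 24 h dosing; total RNA → oligo(dT) RT → PCR → 6-FAM primer extension → HpaI digest → CE; fit bidirectionally vs DMSO.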

A short description of assay [3]: ATG_CMV_CIS: Attagene CIS-FACTORIAL HepG2 Assay for human CMV (Internal Marker) (AID 2282928).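 Note: endpoint acts as a background internal control marker rather than a target.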 The conditions noted are these: HepG2 CMV promoter reporter, transcription factor profiling; actives raise or lower the signal. The procedure, abridged:
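CMV internal-marker background readout in transiently transfected HepG2 cells bearing cis-regulated reporter units. Reporter mRNA is measured 24 h after dosing by RT-PCR and capillary electrophoresis, with bidirectional fitting against DMSO.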

The nature of assay [4]: ATG_DR4_LXR_CIS: Attagene CIS-FACTORIAL HepG2 Assay for human Liver X Receptor (LXR), DR4 submotif (AID 2282929). The conditions noted are these: HepG2 Attagene DR4 cis-reporter, mRNA transcription; actives raise or lower the signal. The procedure, abridged:
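HepG2 cells transiently transfected with cis-promoter-driven multiplexed reporter units (DR4 element) were dosed for 24 h. Reporter mRNA was quantified by RT-PCR, fluorescent primer extension, HpaI digestion and capillary electrophoresis; bidirectional fitting versus DMSO baseline.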

Assay [5] is described as follows: ATG_AP_1_CIS: Attagene CIS-FACTORIAL HepG2 Assay for human Activator Protein 1 (AP-1) (AID 2282931). The conditions noted are these: HepG2 Attagene cis-factorial AP-1 reporter mRNA; actives raise or lower the signal. The procedure, abridged:
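HepG2 cells transiently transfected with cis-element-driven multiplex reporter units; 24 h compound exposure. Reporter mRNA quantified by RT-PCR, FAM-labelled fragments resolved by capillary electrophoresis; bidirectional fit versus DMSO baseline.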

A short description of assay [6]: ATG_AP_2_CIS: Attagene CIS-FACTORIAL HepG2 Assay for human Activator Protein 2 (AP-2) (AID 2282932). The conditions noted are these: HepG2 AP-2 cis-reporter, Attagene transcription factor profiling; actives raise or lower the signal. A digest of the protocol: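 Multiplexed mRNA reporter assay in HepG2: cis-regulated units report endogenous factor activity after 24 h treatment. Fluorescence from capillary electrophoresis of RT-PCR products gives the signal, with DMSO as baseline.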

The nature of assay [7]: ATG_BRE_CIS: Attagene CIS-FACTORIAL HepG2 Assay for human Bone Morphogenetic Protein (BMP) Response Element (BRE) (AID 2282933). The conditions noted are these: HepG2 BMP response element reporter, Attagene transcription factor profiling; actives raise or lower the signal. The procedure, abridged: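 After a 24 h chemical treatment, transiently transfected HepG2 cells were lysed for RNA; reporter transcripts were quantified by fluorescent RT-PCR and capillary electrophoresis, normalised to DMSO.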

Assay [8] deals with Transcription factor E2F1 (Homo sapiens) (UniProt Q01094). Briefly: ATG_E2F_CIS: Attagene CIS-FACTORIAL HepG2 Assay for human E2F Transcription Factor 1 (AID 2282935). As to conditions: HepG2 Attagene cis-reporter, E2F reporter RNA transcripts; actives raise or lower the signal. A digest of the protocol: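 Measures reporter transcript levels via RT-PCR with capillary electrophoresis detection in HepG2 cells harboring cis-regulated reporter units; 24 h post-dose; bidirectional curve fitting with DMSO as baseline.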

A short description of assay [9]: ATG_E_Box_CIS: Attagene CIS-FACTORIAL HepG2 Assay for human Enhancer Box (E-box) (AID 2282936). As to conditions: HepG2 E-box cis-reporter transcription, actives raise or lower the signal. The procedure, abridged:
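First, HepG2 cells receive multiple cis-regulated reporter constructs by transient transfection. Next, chemicals are applied for 24 h. Finally, reporter mRNA is quantified via RT-PCR and capillary electrophoresis, with DMSO as baseline.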

Assay [10] can be described thus: ATG_M_61_CIS: Attagene CIS-FACTORIAL HepG2 Assay for M61 Transcription Factor (Internal Marker) (AID 2282937). The conditions noted are these: HepG2 Attagene CIS-FACTORIAL M61 internal marker reporter; actives raise or lower the signal. The procedure, abridged:
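HepG2 cells transiently transfected with cis-element-driven multiple reporter transcription units, dosed for 24 h. Reporter mRNA measured by RT-PCR, 6-FAM primer-extension labelling, HpaI digestion and capillary electrophoresis; bidirectional fit versus DMSO baseline.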

Assay [11] in a line: ATG_EGR_CIS: Attagene CIS-FACTORIAL HepG2 Assay for human Early Growth Response 1 (EGR1) (AID 2282938). As to conditions: HepG2 Attagene CIS-FACTORIAL EGR reporter mRNA; actives raise or lower the signal. A digest of the protocol:
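HepG2 cells transiently transfected with cis-promoter-driven multiplexed reporter transcription units; reporter mRNA measured 24 h after compound dosing by RT-PCR, 6-FAM primer extension, HpaI digestion and capillary electrophoresis. Bidirectional fit versus DMSO baseline.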

A short description of assay [12]: ATG_Ets_CIS: Attagene CIS-FACTORIAL HepG2 Assay for human Erythroblast Transformation Specific (ETS) (AID 2282941). As to conditions: HepG2 ETS cis-reporter transcription, actives raise or lower the signal. A digest of the protocol: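 HepG2 cells transfected with multiple cis-regulated reporter units measuring endogenous ETS-driven transcription, 24 h after dosing. Reporter mRNA quantified by RT-PCR with capillary electrophoresis; bidirectional fit relative to DMSO.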

Assay [13] can be described thus: ATG_FoxO_CIS: Attagene CIS-FACTORIAL HepG2 Assay for human Forkhead box O (FoxO) (AID 2282943). As to conditions: HepG2 Attagene cis-reporter, FoxO element, mRNA; actives raise or lower the signal. The procedure, abridged:
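Read-out: fluorescence of 6-FAM-labelled reporter cDNA fragments resolved by capillary electrophoresis. Transiently transfected HepG2 cells were dosed for 24 h; activity fitted in both directions relative to DMSO controls.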

A short description of assay [14]: ATG_GATA_CIS: Attagene CIS-FACTORIAL HepG2 Assay for human GATA Binding Protein (AID 2282944). As to conditions: HepG2 GATA cis-element reporter, Attagene multiplex mRNA; actives raise or lower the signal. The procedure, abridged:
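Measures endogenous transcription factor-driven reporter mRNA in HepG2 cells transiently carrying cis-regulated constructs. 24 h dosing; RNA via oligo(dT) reverse transcription, PCR, HpaI digestion, capillary electrophoresis; fitted relative to DMSO.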

Assay [15] can be described thus: ATG_GLI_CIS: Attagene CIS-FACTORIAL HepG2 Assay for human Zinc Finger Protein GLI1 (AID 2282945). The conditions noted are these: HepG2, Attagene cis-factorial reporter mRNA, GLI element; actives raise or lower the signal. A digest of the protocol:
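Transiently transfected HepG2 cells report endogenous transcription factor activity via cis-element-driven reporter units. After 24 h compound exposure, reporter mRNA was measured by RT-PCR with capillary electrophoresis; bidirectional fitting against DMSO baseline.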

The nature of assay [16]: ATG_ISRE_CIS: Attagene CIS-FACTORIAL HepG2 Assay for human Interferon Regulatory Factor 1 (IRF1) binding to an Interferon-Stimulated Response Element (ISRE) (AID 2282948). As to conditions: HepG2 ISRE cis-reporter (Attagene), mRNA transcription readout; actives raise or lower the signal. A digest of the protocol:
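Transiently transfected HepG2 cells carrying cis-element reporter units, dosed 24 hours. Reporter mRNA quantified by RT-PCR, fluorescent primer extension, HpaI digestion and capillary electrophoresis. Bidirectional fitting relative to DMSO.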

A short description of assay [17]: ATG_M_32_CIS: Attagene CIS-FACTORIAL HepG2 Assay for M32 Transcription Factor (Internal Marker) (AID 2282949).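 Note: background control marker of the multiplexed CIS panel rather than a real target.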 The conditions noted are these: HepG2 Attagene cis-factorial M32 reporter, mRNA; actives raise or lower the signal. The procedure, abridged:
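Following 24 h chemical exposure of HepG2 cells transiently expressing cis-promoter reporter constructs, reporter transcript levels were determined by RT-PCR with fluorescent labelling and capillary electrophoresis, then fitted bidirectionally against DMSO.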

A short description of assay [18]: ATG_M_06_CIS: Attagene CIS-FACTORIAL HepG2 Assay for M06 Transcription Factor (Internal Marker) (AID 2282950). The conditions noted are these: HepG2 Attagene CIS-FACTORIAL M06 internal marker reporter; actives raise or lower the signal. The procedure, abridged: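 One of many multiplexed endpoints: HepG2 reporter mRNA after 24 h dosing, detected by RT-PCR and capillary electrophoresis fluorescence; gain or loss of signal analysed against DMSO.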

Assay [19] addresses Paired box protein Pax-6 (Homo sapiens) (UniProt P26367). Briefly: ATG_Pax6_CIS: Attagene CIS-FACTORIAL HepG2 Assay for human Paired Box 6 (PAX6) (AID 2282956). As to conditions: HepG2 CIS-FACTORIAL PAX6 reporter transcription, RNA readout; actives raise or lower the signal. The procedure, abridged:
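HepG2 cells transiently transfected with cis-promoter-driven multiplexed reporter units sensing endogenous transcription factor activity; 24 h chemical exposure. Reporter mRNA quantified by RT-PCR, 6-FAM labelling, HpaI digestion and capillary electrophoresis; bidirectional fit versus DMSO baseline.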

Assay [20] in a line: ATG_PXRE_CIS: Attagene CIS-FACTORIAL HepG2 Assay for human Pregnane X Receptor Element (PXRE) (AID 2282957). As to conditions: HepG2 Attagene CIS-FACTORIAL PXRE reporter, mRNA; actives raise or lower the signal. The procedure, abridged: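 Transfect HepG2 with MRTUs (cis promoter elements); dose chemical, incubate 24 h; isolate RNA, RT with oligo(dT), PCR, 6-FAM label, HpaI cut, CE. Gain/loss fit vs DMSO.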

Active and inactive are the calls of the source. Rule for the calls: active = hit-call score of the fitted dose curve at least 0.9, where 1 is the maximum; inactive = score below 0.9.

Paired box protein Pax-6 (Homo sapiens), sequence (P26367 whole entry, looked up): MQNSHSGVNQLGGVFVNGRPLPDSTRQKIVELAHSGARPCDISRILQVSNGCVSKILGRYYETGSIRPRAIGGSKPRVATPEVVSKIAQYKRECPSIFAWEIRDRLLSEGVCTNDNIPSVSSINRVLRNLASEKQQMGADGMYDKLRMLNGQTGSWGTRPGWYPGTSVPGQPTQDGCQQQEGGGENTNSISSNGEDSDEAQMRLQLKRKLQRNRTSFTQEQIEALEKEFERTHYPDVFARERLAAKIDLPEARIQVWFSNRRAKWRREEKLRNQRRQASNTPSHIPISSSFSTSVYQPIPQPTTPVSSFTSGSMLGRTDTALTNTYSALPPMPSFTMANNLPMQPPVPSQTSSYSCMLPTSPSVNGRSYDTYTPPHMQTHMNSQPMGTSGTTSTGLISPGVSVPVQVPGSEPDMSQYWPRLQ
Transcription factor E2F1 (Homo sapiens), sequence (Q01094 whole entry, looked up): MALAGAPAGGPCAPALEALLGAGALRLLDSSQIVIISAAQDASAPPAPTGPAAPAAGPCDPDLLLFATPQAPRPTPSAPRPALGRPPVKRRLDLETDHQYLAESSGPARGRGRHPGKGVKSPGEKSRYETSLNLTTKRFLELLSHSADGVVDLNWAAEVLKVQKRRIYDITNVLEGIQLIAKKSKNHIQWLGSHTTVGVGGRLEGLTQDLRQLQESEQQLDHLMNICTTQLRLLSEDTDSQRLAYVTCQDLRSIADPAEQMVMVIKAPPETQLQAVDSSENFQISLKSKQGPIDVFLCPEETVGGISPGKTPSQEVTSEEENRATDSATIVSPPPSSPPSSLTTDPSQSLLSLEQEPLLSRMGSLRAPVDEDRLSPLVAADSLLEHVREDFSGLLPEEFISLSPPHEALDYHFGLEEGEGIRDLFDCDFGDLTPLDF
CCAAT/enhancer-binding protein beta (Homo sapiens), sequence (P17676 whole entry, looked up): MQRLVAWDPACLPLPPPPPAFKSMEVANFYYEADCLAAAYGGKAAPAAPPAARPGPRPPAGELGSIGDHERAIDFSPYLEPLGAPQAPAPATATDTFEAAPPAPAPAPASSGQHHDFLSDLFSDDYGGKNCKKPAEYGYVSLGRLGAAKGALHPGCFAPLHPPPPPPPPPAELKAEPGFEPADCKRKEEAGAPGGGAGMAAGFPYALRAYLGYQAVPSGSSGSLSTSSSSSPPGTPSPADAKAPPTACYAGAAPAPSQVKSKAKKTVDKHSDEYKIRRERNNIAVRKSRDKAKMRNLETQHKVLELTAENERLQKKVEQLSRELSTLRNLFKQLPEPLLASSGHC

One may read the AC50 as the concentration giving half of the maximal activity seen. In the case of `CCO[Si](OCC)(OCC)c1ccccc1`, the compound was called inactive in assay [1], in assay [2], in [3], in [4], in [5] and in [6]. Moreover, the compound was called inactive in assay [7], in assay [8], in [9], in assay [10], in assay [11] and in assay [12]. Moreover, the compound was classed as inactive in [13], in [14], in assay [15], in assay [16], in assay [17] and in [18]. Besides, the result in [19] was inactive. Further, the AC50 in [20] was 50.9 µM (active).

For the compound `O=C1NC(=O)C2CC=CCC12` (stereo not given), the compound was called inactive in assay [1], in assay [2], in assay [3], in assay [4], in assay [5] and in assay [6]. Besides, the call in assay [7], in [8], in [9], in assay [10], in assay [11] and in assay [12] was inactive. Also, the compound was classed as inactive in assay [13], in [14], in assay [15], in [16], in [17] and in assay [18]. In addition, the outcome in [19] and in [20] was inactive.

For the compound `CCCCCC1CCCC(=O)O1` (stereo not given), the compound was called inactive in assay [1], in [2], in assay [3], in assay [4], in [5] and in assay [6]. The call in assay [7], in [8], in assay [9], in [10], in assay [11] and in [12] was inactive. The outcome in [13], in assay [14], in [15], in assay [16], in assay [17] and in [18] was inactive. For the same compound, in assay [19], the result was inactive. In addition, the concentration at half-maximal activity (AC50) in assay [20] is 44.5 µM (active).

Turning to `CC/C=C\CCCCCO`, the compound was classed as inactive in assay [1], in [2], in assay [3], in [4], in assay [5] and in assay [6]. Moreover, the result in [7], in [8], in assay [9], in assay [10], in assay [11] and in assay [12] was inactive. Moreover, the call in [13], in assay [14], in assay [15], in assay [16], in [17] and in assay [18] was inactive. Moreover, the outcome in [19] was inactive. Besides, the AC50 in assay [20] is 78.4 µM (active).

Take `CCCCNC(N)=O`: the outcome in assay [1], in assay [2], in assay [3], in assay [4], in [5] and in [6] was inactive. In addition, the call in assay [7], in assay [8], in [9], in assay [10], in assay [11] and in assay [12] was inactive. For the same compound, the result in assay [13], in assay [14], in [15], in assay [16], in [17] and in assay [18] was inactive. In addition, the call in assay [19] was inactive. The AC50 in assay [20] was 68.7 µM (active).

Turning to `O=[N+]([O-])c1ccccc1C(F)(F)F`, the result in assay [1], in assay [2], in assay [3], in [4], in assay [5] and in [6] was inactive. For the same compound, the compound was called inactive in assay [7], in assay [8], in assay [9], in [10], in assay [11] and in [12]. In addition, the call in assay [13], in assay [14], in assay [15], in assay [16], in [17] and in assay [18] was inactive. The outcome in [19] and in assay [20] was inactive.

`c1cc[c]([Bi]([c]2ccccc2)[c]2ccccc2)cc1`: the result in [1], in [2], in assay [3], in assay [6], in assay [7] and in [8] was inactive. Moreover, the outcome in assay [9], in [10], in [11], in assay [12], in [13] and in assay [14] was inactive. Besides, the call in assay [15], in [16], in [17], in assay [18] and in [19] was inactive. Moreover, the AC50 is 5.72 µM (active) in assay [4], 58.1 µM (active) in assay [5] and 4.08 µM (active) in assay [20].

For the origin of these results see PubChem BioAssay (EPA / NIEHS).
